Test results taken from PubChem BioAssay.
Activity calls are given as the source filed them. Unless noted, the rule behind the calls is not given here.

How the values were obtained:
[1] = test system: Wnt5a (protein binding on small-molecule microarray); assay: Wnt5a binders on small-molecule microarray, primary screen, biophysical, 635/667 nm fluorescence (AID 1142); conditions: 635 nm fluorescence, higher = more signal;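 note: fluorescence read at 667 nm with signal to noise per printed feature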
[2] = cell viability in Huh7 cells, primary screen, cytotoxicity control for HCV replication inhibitor project, CellTiter-Glo luminescence, basal, 48 h (AID 1143); conditions: Huh7 HCV replicon, higher = more signal, called active from +8 up or from −8 down;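 note: Huh7 hepatoma cells carrying a hepatitis C replication reporter with no stimulus; test concentration not given here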
[3] = P. aeruginosa biofilm formation inhibitors, primary screen, PAO1 strain, BacTiter-Glo luminescence, LB-PBS (AID 1144); conditions: 12 h, higher = more signal
[4] = CREB reporter modulators without forskolin, primary screen, cell-based, PC12, CRE-LacZ reporter, unstimulated (AID 1145); conditions: no forskolin, luminescence, 4.5 h, higher = more signal, called active from +8 up or from −8 down
[5] = CREB reporter modulators under forskolin, primary screen, cell-based, PC12, CRE-LacZ reporter, forskolin-stimulated (AID 1146); conditions: luminescence, 4.5 h, higher = more signal, called active from +8 up or from −8 down;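 note: PC12 cells with 6xCRE LacZ reporter stimulated by forskolin 10 µM; beta-galactosidase reporter signal reflecting CREB driven transcription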
[6] = molecular target: Streptavidin (Streptomyces avidinii) (UniProt P22629); assay: streptavidin binders on small-molecule microarray, primary screen, artefact control for SMM compound annotation, biophysical, 635/667 nm fluorescence (AID 1147); conditions: streptavidin binding, higher = more signal;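 note: signal reflects streptavidin binding to arrayed compounds as a control protein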
[7] = small-molecule binders of probe aInhba, primary screen, biochemical, small-molecule microarray, 635/667 nm fluorescence (AID 1148); conditions: higher = more signal;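 note: score merges 667nm spot fluorescence with signal-to-noise for antibody binding to printed compounds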
Torsin-1A (Homo sapiens) [8] = molecular target: Torsin-1A (Homo sapiens) (UniProt O14656); assay: torsin A binders from cell lysate, primary screen, small-molecule microarray, wild-type, 635/667 nm (AID 1149); conditions: COS7 hTOR1A-WT lysate, 635 nm fluorescence, higher = more signal
Torsin-1A (Homo sapiens) [9] = molecular target: Torsin-1A (Homo sapiens) (UniProt O14656); assay: small-molecule binders of mutant TOR1A in lysate, primary screen, cell lysate, small-molecule microarray, COS7 lysate, 635/667 nm fluorescence (AID 1150); conditions: COS7 hTOR1A mutant lysate, 635 nm fluorescence, higher = more signal;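 note: score pools 667 nm emission and signal to noise measuring lysate protein binding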
[10] = test system: Sonic hedgehog protein (Shh); assay: small-molecule binders of Shh protein, primary screen, biochemical, small-molecule microarray, 635/667 nm fluorescence (AID 1151); conditions: small-molecule microarray binding, 635 nm fluorescence; higher = more signal;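 note: Shh protein binding to compounds spotted on small-molecule microarray slides; score combines spot fluorescence intensity with signal-to-noise across triplicate slides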
[11] = E. coli DRC41 culture turbidity changes, primary screen, E. coli filamentation inducer project, strain DRC41, OD650, 48 h (AID 1152);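 note: E. coli MC1000 strain DRC41 lacking acrAB efflux pump and sulA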; conditions: E. coli DRC41 (acrAB sulA), higher = more signal, called active from +8 up or from −8 down
[12] = small-molecule binders of probe aLefty1, primary screen, biochemical, small-molecule microarray, 635/667 nm fluorescence (AID 1153); conditions: higher = more signal;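 note: score merges spot fluorescence with signal-to-noise ratio from the scanned slide images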
[13] = PSAC antagonists in infected red cells, primary screen, cell-based, P. falciparum Indochina, OD700, 1 h (AID 1154); conditions: P. falciparum Indochina infected RBC osmotic lysis, higher = more signal, called active from +8 up or from −8 down
[14] = PSAC antagonists in infected red cells, primary screen, cell-based, P. falciparum Indochina, OD700, 2 h (AID 1155);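 note: lysis reports solute entry through the parasite surface anion channel PSAC; channel blockers reduce lysis of infected cells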; conditions: P. falciparum Indochina infected erythrocytes, osmotic lysis OD700; higher = more signal, called active from +8 up or from −8 down
[15] = osmotic lysis modulators in infected erythrocytes, primary screen, PSAC antagonist project, cell-based, P. falciparum Indochina, OD700, 3 h (AID 1156); conditions: higher = more signal, called active from +8 up or from −8 down
[16] = PSAC antagonists in infected red cells, primary screen, cell-based, P. falciparum Indochina, OD700, 18 h (AID 1157); conditions: P. falciparum Indochina infected erythrocytes, osmotic lysis OD700, 18 h; higher = more signal, called active from +8 up or from −8 down
[17] = modulators of S6 phosphorylation in cells, primary screen, cell-based, A549, cytoblot, luminescence, serum-stimulated (AID 1158); conditions: A549 phospho-S6 cytoblot, 5 h, higher = more signal;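 note: serum-stimulated A549 lung adenocarcinoma cells; signal is phosphorylated S6 detected by cytoblot immunostaining with HRP secondary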
[18] = molecular target: NADPH oxidase 2 (Homo sapiens) (UniProt P04839); assay: NOX2-dependent H2O2 signal modulators, primary screen, NOX inhibitor project, cell-based, HEK293-NOX2, PMA-stimulated, Amplex Red fluorescence (AID 1159); conditions: 45 min, higher = more signal, called active from +8 up or from −8 down; note: test concentration not given here
[19] = molecular target: NADPH oxidase 4 (Homo sapiens) (UniProt Q9NPH5); assay: NOX4-dependent H2O2 signal modulators, primary screen, NOX inhibitor project, cell-based, HEK293-NOX4, tetracycline-induced, Amplex Red fluorescence (AID 1160); conditions: 45 min, higher = more signal, called active from +8 up or from −8 down
[20] = molecular target: NADPH oxidase 5 (Homo sapiens) (UniProt Q96PH1); assay: NOX5-dependent H2O2 signal modulators, primary screen, NOX inhibitor project, cell-based, HEK293-NOX5, Amplex Red fluorescence (AID 1161); conditions: HEK293-NOX5, ionomycin, 45 min, higher = more signal
NADPH oxidase 5 (Homo sapiens), sequence (Q96PH1 whole entry, looked up): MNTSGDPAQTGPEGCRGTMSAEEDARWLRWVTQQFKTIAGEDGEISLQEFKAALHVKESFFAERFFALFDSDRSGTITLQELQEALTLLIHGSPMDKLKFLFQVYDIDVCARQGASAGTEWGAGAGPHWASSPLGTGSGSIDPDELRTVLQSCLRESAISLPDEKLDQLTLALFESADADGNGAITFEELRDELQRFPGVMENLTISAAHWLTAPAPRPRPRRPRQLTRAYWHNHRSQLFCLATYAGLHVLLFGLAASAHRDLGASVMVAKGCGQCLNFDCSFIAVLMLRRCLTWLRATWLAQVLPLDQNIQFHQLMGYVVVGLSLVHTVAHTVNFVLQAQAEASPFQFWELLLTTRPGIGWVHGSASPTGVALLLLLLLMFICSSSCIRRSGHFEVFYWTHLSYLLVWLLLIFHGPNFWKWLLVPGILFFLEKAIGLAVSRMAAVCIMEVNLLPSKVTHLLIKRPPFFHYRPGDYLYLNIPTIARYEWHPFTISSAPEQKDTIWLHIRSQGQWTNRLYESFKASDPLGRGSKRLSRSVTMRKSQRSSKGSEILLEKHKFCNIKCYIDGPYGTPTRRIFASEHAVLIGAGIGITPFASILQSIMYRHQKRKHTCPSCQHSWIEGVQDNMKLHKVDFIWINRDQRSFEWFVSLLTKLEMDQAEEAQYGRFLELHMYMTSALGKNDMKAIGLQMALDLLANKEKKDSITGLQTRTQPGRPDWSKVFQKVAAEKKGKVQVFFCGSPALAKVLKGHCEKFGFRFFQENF

NADPH oxidase 2 (Homo sapiens), sequence (P04839 whole entry, looked up): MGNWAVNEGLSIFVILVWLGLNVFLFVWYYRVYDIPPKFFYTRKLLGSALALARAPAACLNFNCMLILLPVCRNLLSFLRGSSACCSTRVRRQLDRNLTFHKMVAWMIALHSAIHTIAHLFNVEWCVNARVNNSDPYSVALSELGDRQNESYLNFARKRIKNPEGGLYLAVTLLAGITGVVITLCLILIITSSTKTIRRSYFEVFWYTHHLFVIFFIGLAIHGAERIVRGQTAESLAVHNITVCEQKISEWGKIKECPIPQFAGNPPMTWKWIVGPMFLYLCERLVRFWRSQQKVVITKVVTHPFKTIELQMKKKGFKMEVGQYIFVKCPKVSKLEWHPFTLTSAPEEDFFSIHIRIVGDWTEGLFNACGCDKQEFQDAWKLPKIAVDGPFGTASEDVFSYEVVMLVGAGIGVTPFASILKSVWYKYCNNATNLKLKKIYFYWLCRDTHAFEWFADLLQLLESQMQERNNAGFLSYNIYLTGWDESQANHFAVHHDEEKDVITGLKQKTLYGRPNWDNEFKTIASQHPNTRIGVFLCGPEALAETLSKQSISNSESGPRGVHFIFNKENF
NADPH oxidase 4 (Homo sapiens), sequence (Q9NPH5 whole entry, looked up): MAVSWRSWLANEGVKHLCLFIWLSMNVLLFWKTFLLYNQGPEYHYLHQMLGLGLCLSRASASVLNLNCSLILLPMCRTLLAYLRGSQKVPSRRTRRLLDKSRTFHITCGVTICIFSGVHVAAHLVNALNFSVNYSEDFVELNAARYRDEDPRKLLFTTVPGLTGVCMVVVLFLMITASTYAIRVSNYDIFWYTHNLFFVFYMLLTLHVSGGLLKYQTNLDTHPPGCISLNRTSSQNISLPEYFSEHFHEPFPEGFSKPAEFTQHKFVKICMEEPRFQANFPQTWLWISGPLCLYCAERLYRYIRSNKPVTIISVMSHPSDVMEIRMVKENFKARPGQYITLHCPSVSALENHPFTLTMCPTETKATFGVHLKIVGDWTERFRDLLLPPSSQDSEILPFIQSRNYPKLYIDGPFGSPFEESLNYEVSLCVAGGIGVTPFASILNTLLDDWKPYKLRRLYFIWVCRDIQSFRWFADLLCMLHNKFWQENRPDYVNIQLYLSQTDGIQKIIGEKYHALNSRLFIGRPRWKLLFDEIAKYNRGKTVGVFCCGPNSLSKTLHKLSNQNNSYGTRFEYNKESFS
Streptavidin (Streptomyces avidinii), sequence (P22629 whole entry, looked up): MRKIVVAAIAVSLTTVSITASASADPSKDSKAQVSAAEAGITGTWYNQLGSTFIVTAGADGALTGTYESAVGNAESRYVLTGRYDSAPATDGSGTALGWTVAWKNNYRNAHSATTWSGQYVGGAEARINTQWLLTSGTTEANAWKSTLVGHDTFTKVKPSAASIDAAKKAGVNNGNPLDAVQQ
Torsin-1A (Homo sapiens), sequence (O14656 whole entry, looked up): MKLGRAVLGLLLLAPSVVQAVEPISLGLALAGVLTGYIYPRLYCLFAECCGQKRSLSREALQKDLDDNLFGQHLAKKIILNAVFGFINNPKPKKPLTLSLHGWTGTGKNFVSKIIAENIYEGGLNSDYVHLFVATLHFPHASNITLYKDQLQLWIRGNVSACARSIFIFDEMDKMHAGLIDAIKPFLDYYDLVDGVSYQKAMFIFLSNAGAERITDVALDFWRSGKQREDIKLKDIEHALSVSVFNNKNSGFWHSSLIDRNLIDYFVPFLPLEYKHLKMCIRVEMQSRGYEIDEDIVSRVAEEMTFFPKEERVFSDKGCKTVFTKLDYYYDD

Row | SMILES | composite z-score [1] | z-score [2] | z-score [3] | z-score [4] | z-score [5] | composite z-score [6] | composite z-score [7] | composite z-score (Torsin-1A (Homo sapiens) [8]) | composite z-score (Torsin-1A (Homo sapiens) [9]) | composite z-score [10] | z-score [11] | composite z-score [12] | z-score [13] | z-score [14] | z-score [15] | z-score [16] | z-score [17] | z-score [18] | z-score [19] | z-score [20]
1 | C=C(CCCC)C(=O)CC[C@H](OC(=O)c1ccccc1-c1ccccc1C(=O)O)c1ccc(OCCO)cc1 | 0.475 | -1.19 (inactive) | -1.5 (inactive) | -0.35 (inactive) | 2.12 (inactive) | -0.092 | 0.0614 | 0.374 | 0.204 | 1.91 | 0.418 (inactive) | -0.199 | 12.3 (active) | 1.38 (inactive) | 1.49 (inactive) | 0.847 (inactive) | -0.265 | 0.135 (inactive) | -0.406 (inactive) | -1.59
2 | CN(C)CCCNC(=O)[C@@]1(Cc2ccccc2I)c2ccccc2C(=O)N(C2CCCCC2)[C@H]1c1ccc(CO)cc1 | 0.418 | -5.91 (inactive) | 1.69 (inactive) | 2.12 (inactive) | 1.76 (inactive) | 1.19 | 0.41 | 0.305 | 0.794 | 0.618 | -2.04 (inactive) | 0.482 | 2.37 (inactive) | -0.0009 (inactive) | -2.34 (inactive) | -0.456 (inactive) | -2.25 | -9.9 (active) | -4.06 (inactive) | -3.65
3 | N#Cc1ccc(-c2cccc(=O)o2)cc1 | 0.0017 | 0.454 (inactive) | -0.131 (inactive) | -0.163 (inactive) | 0.648 (inactive) | 0.427 | 0.085 | 0.435 | 0.0587 | 0.458 | -0.729 (inactive) | -0.0954 | 3.14 (inactive) | 1.15 (inactive) | -0.598 (inactive) | 0.979 (inactive) | -0.0905 | 0.191 (inactive) | -1.72 (inactive) | 0.172
4 | COC(=O)[C@@]1(Cc2ccc(OC)cc2)[C@H]2c3cc(C(=O)N4CCCC4)n(Cc4c(CO)[nH]cc(C)c4=O)c3C[C@H]2CN1C(=O)c1ccccc1 | 0.702 | -1.1 (inactive) | -0.101 (inactive) | 0.37 (inactive) | 1.41 (inactive) | 1.51 | 0.0569 | 0.272 | 1.25 | -0.65 | -0.552 (inactive) | 0.213 | 0.843 (inactive) | -0.163 (inactive) | 0.455 (inactive) | -1.46 (inactive) | 2.57 | 0.753 (inactive) | 0.386 (inactive) | -4.96
5 | COC(=O)C(CC#Cc1ccc2c(c1)[C@]1(C(=O)N2)[C@H](c2ccc(OCCO)cc2)N2[C@H](c3ccccc3)[C@H](c3ccccc3)OC(=O)[C@H]2[C@@H]1C(=O)N1CCCCCCC1)C(=O)OC | 1.33 | -1.99 (inactive) | -1.14 (inactive) | 0.622 (inactive) | -0.159 (inactive) | 2.97 | 1.88 | 2.01 | 1.9 | 0.582 | -0.598 (inactive) | 2.67 | 7.3 (inactive) | 1.59 (inactive) | 0.309 (inactive) | 0.712 (inactive) | -0.173 | 0.783 (inactive) | 0.196 (inactive) | 1.44
6 | O=C1C2C=CC(C(O)c3ccc([N+](=O)[O-])cc3)N(Nc3ccccc3F)C2C(=O)N1c1ccccc1 (stereo not given) | 0.164 | -0.631 (inactive) | -0.242 (inactive) | 0.743 (inactive) | 0.402 (inactive) | 0.428 | 0.0028 | 0.16 | 0.52 | -0.449 | -1.36 (inactive) | 0.0625 | 9.91 (active) | 0.885 (inactive) | 0.458 (inactive) | 0.586 (inactive) | -0.888 | -2.54 (inactive) | -4.13 (inactive) | -3.11
7 | O=C1c2ccccc2[C@@]2(Cc3ccccc3N(Cc3ccccc3)C2=O)[C@H](c2ccc(CO)cc2)N1Cc1ccccc1Cl | -0.131 | -1.35 (inactive) | -1.09 (inactive) | -0.322 (inactive) | 0.164 (inactive) | -0.463 | -0.13 | -1.29 | 0.454 | -0.971 | -0.29 (inactive) | -0.0479 | 0.705 (inactive) | 0.387 (inactive) | -0.113 (inactive) | 0.18 (inactive) | 0.272 | -0.534 (inactive) | -0.644 (inactive) | -1.11
8 | C=CC[C@@]1(C(=O)N(C)C)N=C(c2ccc(OCCCO)cc2)O[C@@H]1c1ccccc1CN=[N+]=[N-] | 0.615 | -2.89 (inactive) | 1.1 (inactive) | 0.754 (inactive) | -0.357 (inactive) | 1.35 | 0.143 | 0.886 | 1.17 | 0.38 | 1.34 (inactive) | 0.0513 | 23.1 (active) | 6.73 (inactive) | 1.93 (inactive) | 1.26 (inactive) | -0.354 | 1.85 (inactive) | 0.736 (inactive) | -1.42
